The full list was thinned out, with the strongest signals kept by preference.
Key:
Test in all cases: glycan array binding signal (z-score within array); higher = stronger binding
Settings in all cases: glycan notation: IUPAC condensed, linker removed
Fuc(a1-2)Gal(b1-3)GlcNAc = target: Fuc(a1-2)Gal(b1-3)GlcNAc
How it was run: (§1)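 The binding signal is a Z-score computed within each array and averaged over linkers. Arrays of the same protein sequence at different concentrations or buffers were also averaged together. Data originate from 3228 arrays in the Consortium for Functional Glycomics database, kept only where the protein sequence was available.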

[1] = target: Fuc(a1-2)Gal(b1-3)GlcNAc(b1-3)Gal(b1-4)Glc
How it was run: as §1

[2] = target: Fuc(a1-2)[GalNAc(a1-3)]Gal(b1-4)GlcNAc(b1-3)Gal(b1-4)GlcNAc
How it was run: as §1

Fuc(a1-3)GlcNAc = target: Fuc(a1-3)GlcNAc
How it was run: as §1

[3] = target: Fuc(a1-3)[Gal3S(b1-4)]GlcNAc6S
How it was run: as §1

Fuc(b1-3)GlcNAc = target: Fuc(b1-3)GlcNAc
How it was run: as §1

[4] = target: Gal(b1-3)[Fuc(a1-4)]GlcNAc(b1-3)Gal(b1-3)[Fuc(a1-4)]GlcNAc
How it was run: as §1

[5] = target: Gal(b1-3)[Fuc(a1-4)]GlcNAc(b1-3)Gal(b1-4)[Fuc(a1-3)]GlcNAc
How it was run: as §1

[6] = target: Gal(b1-4)GlcNAc(b1-2)Man(a1-6)[GlcNAc(b1-2)Man(a1-3)]Man(b1-4)GlcNAc(b1-4)GlcNAc
How it was run: as §1

[7] = target: Gal3S(b1-4)[Fuc(a1-3)]Glc6S
How it was run: as §1

Gal3S4S(b1-4)GlcNAc = target: Gal3S4S(b1-4)GlcNAc
How it was run: as §1

Gal3S6S(b1-4)GlcNAc6S = target: Gal3S6S(b1-4)GlcNAc6S
How it was run: as §1

Gal4S(b1-4)GlcNAc = target: Gal4S(b1-4)GlcNAc
How it was run: as §1

[8] = target: GlcNAc(a1-4)Gal(b1-4)GlcNAc(b1-3)Gal(b1-4)Glc
How it was run: as §1

[9] = target: GlcNAc(a1-4)Gal(b1-4)GlcNAc(b1-3)Gal(b1-4)[Fuc(a1-3)]GlcNAc(b1-3)Gal(b1-4)[Fuc(a1-3)]GlcNAc
How it was run: as §1

[10] = target: GlcNAc(b1-2)Man(a1-3)[GlcNAc(b1-2)Man(a1-6)]Man(b1-4)GlcNAc(b1-4)[Fuc(a1-6)]GlcNAc
How it was run: as §1

[11] = target: GlcNAc(b1-4)GlcNAc(b1-4)GlcNAc(b1-4)GlcNAc(b1-4)GlcNAc(b1-4)GlcNAc
How it was run: as §1

Kdn(a2-3)Gal(b1-3)GlcNAc = target: Kdn(a2-3)Gal(b1-3)GlcNAc
How it was run: as §1

[12] = target: Man(a1-2)Man(a1-3)[Man(a1-2)Man(a1-6)]Man
How it was run: as §1

[13] = target: Man(a1-2)Man(a1-3)[Man(a1-2)Man(a1-6)]Man(a1-6)[Man(a1-2)Man(a1-2)Man(a1-3)]Man(b1-4)GlcNAc(b1-4)GlcNAc
How it was run: as §1

[14] = target: Neu5Ac(a2-3)Gal(b1-3)GalNAc(b1-3)Gal(a1-4)Gal(b1-4)Glc
How it was run: as §1

[15] = target: Neu5Ac(a2-3)Gal(b1-4)GlcNAc
How it was run: as §1

[16] = target: Neu5Ac(a2-3)Gal(b1-4)[Fuc(a1-3)]GlcNAc(b1-6)[Gal(b1-3)]GalNAc
How it was run: as §1

[17] = target: Neu5Ac(a2-3)[GalNAc(b1-4)]Gal(b1-4)Glc
How it was run: as §1

[18] = target: Neu5Ac(a2-3)[GalNAc(b1-4)]Gal(b1-4)GlcNAc(b1-3)GalNAc
How it was run: as §1

Neu5Ac(b2-6)GalNAc = target: Neu5Ac(b2-6)GalNAc
How it was run: as §1

[19] = target: Neu5Ac(a2-3)Gal(b1-3)[Fuc(a1-4)]GlcNAc
How it was run: as §1

[20] = target: Neu5Ac(a2-3)Gal(b1-4)GlcNAc(b1-2)Man(a1-3)[Neu5Ac(a2-3)Gal(b1-4)GlcNAc(b1-2)Man(a1-6)]Man(b1-4)GlcNAc(b1-4)[Fuc(a1-6)]GlcNAc
How it was run: as §1

[21] = target: Neu5Ac(a2-3)Gal(b1-4)GlcNAc(b1-2)[Neu5Ac(a2-3)Gal(b1-4)GlcNAc(b1-4)]Man(a1-3)[GlcNAc(b1-4)][Neu5Ac(a2-3)Gal(b1-4)GlcNAc(b1-2)[Neu5Ac(a2-3)Gal(b1-4)GlcNAc(b1-6)]Man(a1-6)]Man(b1-4)GlcNAc(b1-4)GlcNAc
How it was run: as §1

[22] = target: Neu5Ac(a2-3)Gal(b1-4)GlcNAc(b1-3)Gal(b1-4)GlcNAc(b1-3)Gal(b1-4)GlcNAc
How it was run: as §1

[23] = target: Neu5Ac(a2-3)Gal(b1-4)GlcNAc(b1-6)[Neu5Ac(a2-3)Gal(b1-3)]GalNAc
How it was run: as §1

[24] = target: Neu5Ac(a2-3)Gal(b1-4)[Fuc(a1-3)]GlcNAc(b1-3)Gal(b1-4)[Fuc(a1-3)]GlcNAc(b1-3)Gal(b1-4)[Fuc(a1-3)]GlcNAc
How it was run: as §1

[25] = target: Neu5Ac(a2-6)Gal(b1-4)GlcNAc(b1-3)Gal(b1-3)GlcNAc
How it was run: as §1

[26] = target: Neu5Ac(a2-6)Gal(b1-4)GlcNAc(b1-3)Gal(b1-4)GlcNAc(b1-3)[Neu5Ac(a2-6)Gal(b1-4)GlcNAc(b1-3)Gal(b1-4)GlcNAc(b1-6)]GalNAc
How it was run: as §1

Neu5Ac(a2-6)GalNAc = target: Neu5Ac(a2-6)GalNAc
How it was run: as §1

[27] = target: Neu5Ac(a2-8)Neu5Ac(a2-3)Gal(b1-4)Glc
How it was run: as §1

[28] = target: Neu5Ac(a2-8)Neu5Ac(a2-8)Neu5Ac(a2-3)[Gal(b1-3)GalNAc(b1-4)]Gal(b1-4)Glc
How it was run: as §1

Binder | glycan array binding signal (z-score) (Fuc(a1-2)Gal(b1-3)GlcNAc) | glycan array binding signal (z-score) [1] | glycan array binding signal (z-score) [2] | glycan array binding signal (z-score) (Fuc(a1-3)GlcNAc) | glycan array binding signal (z-score) [3] | glycan array binding signal (z-score) (Fuc(b1-3)GlcNAc) | glycan array binding signal (z-score) [4] | glycan array binding signal (z-score) [5] | glycan array binding signal (z-score) [6] | glycan array binding signal (z-score) [7] | glycan array binding signal (z-score) (Gal3S4S(b1-4)GlcNAc) | glycan array binding signal (z-score) (Gal3S6S(b1-4)GlcNAc6S) | glycan array binding signal (z-score) (Gal4S(b1-4)GlcNAc) | glycan array binding signal (z-score) [8] | glycan array binding signal (z-score) [9] | glycan array binding signal (z-score) [10] | glycan array binding signal (z-score) [11] | glycan array binding signal (z-score) (Kdn(a2-3)Gal(b1-3)GlcNAc) | glycan array binding signal (z-score) [12] | glycan array binding signal (z-score) [13] | glycan array binding signal (z-score) [14] | glycan array binding signal (z-score) [15] | glycan array binding signal (z-score) [16] | glycan array binding signal (z-score) [17] | glycan array binding signal (z-score) [18] | glycan array binding signal (z-score) (Neu5Ac(b2-6)GalNAc) | glycan array binding signal (z-score) [19] | glycan array binding signal (z-score) [20] | glycan array binding signal (z-score) [21] | glycan array binding signal (z-score) [22] | glycan array binding signal (z-score) [23] | glycan array binding signal (z-score) [24] | glycan array binding signal (z-score) [25] | glycan array binding signal (z-score) [26] | glycan array binding signal (z-score) (Neu5Ac(a2-6)GalNAc) | glycan array binding signal (z-score) [27] | glycan array binding signal (z-score) [28]
MIC2 (Toxoplasma gondii), S8F9G8 (protein) MRLQREAVFGLMFACGMWMWPSEVAGGGWSIVDALRKRYDTSRGGDANGVDTSGVEDVIQSESAIGAAEGCTNQLDICFLIDSSGSIGIQNFRLVKQFLHTFLMVLPIGPEEVNNAVVTYSTDVHLQWDLQSPNAVDKQLAAHAVLDMPYKKGSTNTSDGLKACKQILFTGSRPGREHVPKLVIGMTDGESDSDFRTVRAAKEIRELGGIVTVLAVGHYVKHSECRSMCGCSGTSDDDSPCPLYLRADWGQLATAIKPMLKEVCKTLPQDAICSDWSAWSPCSVSCGDGSQIRTRTEVSAPQPGTPTCPDCPAPMGRTCVEQGGLEEIRECSAGVCAVDAGCGVWGEWSAWSASCGNATRKRERTRYNDPPPQGAGRRCENQDPPVLQEQTEEATLAPCITIPPTPPEWAAWSDCTVTCGGGNRHRVRNALPPGLGSQNGESDESLVSKLWPGTDLRQEEACNTSPCPINATCGQFEEWSTCSVSCGGGLKTRSRNPWNEDQQHGGLSCEQQHPGGRTETITCNPQACPVDERPGEWAEWGECSVTCGDGVRERRRGKSLVEAKFGGRTIDQQNEALPEDLKIKNVEYEPCSYPACGASCTYVWSDWNKCVCPMGYQARHAAVKFDYRNKPCDLPTFETKACSCGETNPVPSEGTTPGAPGATGPEQPNQRPLPEGSDENETPTNEEGEQSKKESGSGIAGAIAGGVIGGLILLGAAGGASYHYYLSSSVGSPSAEIEYEADDGATKVVMEEEKETLVPVDDDSDMWME | -0.642 | -0.779 | -0.814 | -0.671 | 3.68 | 0.622 | -0.718 | 0.177 | -0.816 | 4.19 | 3.35 | 3.06 | -0.874 | -0.113 | 3.35 | 4 | 0.267 | -0.014 | -0.278 | 0.876 | 0.008 | 0.221 | 3.24 | 0.279 | 1.93 | -0.725 |  |  |  |  |  |  |  |  |  |  | 
FliC (Pseudomonas aeruginosa), P72151 (protein) MALTVNTNIASLNTQRNLNASSNDLNTSLQRLTTGYRINSAKDDAAGLQISNRLSNQISGLNVATRNANDGISLAQTAEGALQQSTNILQRIRDLALQSANGSNSDADRAALQKEVAAQQAELTRISDTTTFGGRKLLDGSFGTTSFQVGSNAYETIDISLQNASASAIGSYQVGSNGAGTVASVAGTATASGIASGTVNLVGGGQVKNIAIAAGDSAKAIAEKMDGAIPNLSARARTVFTADVSGVTGGSLNFDVTVGSNTVSLAGVTSTQDLADQLNSNSSKLGITASINDKGVLTITSATGENVKFGAQTGTATAGQVAVKVQGSDGKFEAAAKNVVAAGTAATTTIVTGYVQLNSPTAYSVSGTGTQASQVFGNASAAQKSSVASVDISTADGAQNAIAVVDNALAAIDAQRADLGAVQNRFKNTIDNLTNISENATNARSRIKDTDFAAETAALSKNQVLQQAGTAILAQANQLPQAVLSLLR |  |  |  |  |  |  |  |  |  |  |  |  |  |  |  |  |  |  |  |  |  |  |  |  |  |  | -0.192 | 20.9 | 8.36 | 0.251 | 0.476 | 3.22 | -0.117 | -0.127 | 1.71 | 2.98 | -0.227
